p53 reactivator: restores transcriptional activity of mutant p53; H1299 p53-A138V BP100-luciferase reporter, luminescence, 24 h; Potency, µM (highest dose often 92.2 µM), without a hit: top-dose activity change, positive = activation, hits mostly activators; 320,000 tested, 0.063% active; AID 504706; further: % of control where 0% means no effect; nearly all actives have a fitted effect of over 45% in size
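p53-null H1299 cells stably carrying temperature-sensitive p53-A138V and a BP100-luciferase reporter were pinned with compounds (4-point, 1:5 series) and held 24 hrs at 37 deg C. Luminescence was read 10 min after detection reagent.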
ELG1 genotoxic: inducers of genotoxicity in HEK293T ELG1-luciferase cells | HEK293T ELG1-luciferase reporter, luminescence, 16 h | Potency, µM (top dose mostly 46 µM), inactives show at the top dose activity change, positive = activation, most hits filed as activators | AID 504466 | 330,000 tested, 1.3% active; further: % of control where 0% means no effect; nearly all actives have a fitted effect of over 60% in size
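HEK293T cells expressing luciferase-tagged ELG1 were treated with compound or DMSO for 16 hr at 37°C. Luciferase activity was then read after 30 min with ONE-Glo at room temperature; rising signal flags genetic stress.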
Rab9 promoter act: activates the Rab9 promoter; Huh7 Rab9 promoter-luciferase reporter, luminescence, 24 h; Potency, µM (series often up to 9.22 µM), without a hit: at the top dose activation, negative = inhibition, actives largely listed as activators; 320,000 tested, 2.8% active; AID 485297; further: % of control where 0% means no effect; nearly all actives have a fitted effect of over 60% in size
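Rab9 promoter-driven luciferase in stably transfected Huh7 cells; 1500 cells/well rested 2 h, exposed to compound in DMSO for 24 h at 37 °C, 5% CO2. Luminescence read 10 min after adding luciferase reagent at ambient temperature.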
FLuc modulator: counter-screen for miR-21 project: firefly luciferase inhibitors or activators. purified FLuc, Km substrates, luminescence inhibition. Potency, µM (highest dose often 57.5 µM), for the others: at the highest dose activity change, negative = inhibition, hits mostly inhibitors. P08659. 360,000 tested, 6.9% active;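 further: plate controls were vehicle for no effect and reference inhibitor for full effect; nearly all actives have a fitted effect of over 55% in size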
Target sequence (P08659 whole entry, looked up): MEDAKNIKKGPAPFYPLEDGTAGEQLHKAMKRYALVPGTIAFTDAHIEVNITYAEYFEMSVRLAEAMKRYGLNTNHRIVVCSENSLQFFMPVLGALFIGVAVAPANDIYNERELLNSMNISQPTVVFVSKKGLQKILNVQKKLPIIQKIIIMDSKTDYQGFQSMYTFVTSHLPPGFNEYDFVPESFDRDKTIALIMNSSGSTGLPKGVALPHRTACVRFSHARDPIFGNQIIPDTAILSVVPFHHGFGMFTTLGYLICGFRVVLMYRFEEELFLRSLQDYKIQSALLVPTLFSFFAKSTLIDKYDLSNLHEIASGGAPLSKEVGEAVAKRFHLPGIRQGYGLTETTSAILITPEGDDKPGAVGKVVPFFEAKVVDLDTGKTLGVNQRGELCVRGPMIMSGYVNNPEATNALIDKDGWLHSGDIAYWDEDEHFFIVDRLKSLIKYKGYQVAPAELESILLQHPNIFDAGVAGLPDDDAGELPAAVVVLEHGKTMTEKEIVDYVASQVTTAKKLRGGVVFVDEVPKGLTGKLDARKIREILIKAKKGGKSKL
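Biochemical qHTS of compounds, final roughly 60 µM downward over six points, against 10 nM purified firefly luciferase using Km concentrations of substrates (10 uM D-luciferin, 10 uM ATP) in Tris acetate pH 7.5 buffer; luminescence output.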
NPC1 prom act: activators of NPC1 promoter. Huh7 NPC1 promoter luciferase reporter, 24 h. Potency, µM (highest dose often 9.22 µM), without a hit: at the highest dose activation, most hits filed as activators. 320,000 tested, 2.4% active; further: % of control where 0% means no effect; nearly all actives have a fitted effect of over 60% in size
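Luciferase expression driven by the NPC1 promoter was measured in stably transfected Huh7 cells after a 24 h compound incubation, using a luciferase reagent and a luminescence read.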
SMN2 splice up: increases expression of the SMN2 splice variant; HEK293 SMN2-luciferase splicing reporter, luminescence, 30-36 h; Potency, µM (titrated, usually from 46.1 µM), without a hit: top-dose activity change, positive = activation, actives largely listed as activators; 210,000 tested, 2.8% active; AID 1458; further: % of control where 0% means no effect; nearly all actives have a fitted effect of over 55% in size
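HEK293 cells carry an SMN2 minigene-luciferase reporter in which exon 7 inclusion puts luciferase in frame. Cells were seeded at 2000 cells/well, attached for 10-12 hours, then exposed to compounds for 30-36 hours at 37C before ONE-Glo luminescence.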
Numbers without * were called inactive; ? = inconclusive; / = no result given; [ ] = another dose, or the depositor's remark. Compounds with a hit are over-represented: about 7.4% of the library has one in this group of screens. The call rests on the fitted dose curve; in most records, active means well fitted curve in the direction sought with a large enough effect; inconclusive means small, poorly fitted or top-dose-only effect, or another doubt; inactive means no such curve, though single readings can be large; an effect the other way counts as inactive or inconclusive. Potency means the concentration at half of the fitted maximal effect.

SMILES | p53 reactivator | ELG1 genotoxic | Rab9 promoter act | FLuc modulator | NPC1 prom act | SMN2 splice up
COc1ccc(-c2csc3nc(-c4cccnc4)nc(N4CCC(C(N)=O)CC4)c23)cc1OC | -14% | -2% | -3% | 2% | -1% | 14µM*
COC(=O)c1sc(-c2ccc(Cl)cc2)cc1NC(=O)COCC(=O)O | 3% | 5% | 3% | ? | 3% | /
Cc1cc(F)ccc1NC(=O)CCc1c(C)nn(-c2ccc(N3CCCCC3)nn2)c1C | -4% | -5% | 0% | ? | -3% | /
CCOc1ccc(NC(=S)Nc2ccc(F)cc2)cc1 | / | -1% | 8% | ? | 2% | /
CCC(CC)C(=O)Nc1cccc(-c2cn3cccnc3n2)c1 | / | / | / | -8% | / | /
CC(=O)/C(=C/c1ccc(N(C)C)cc1)C(=O)c1ccccc1 | -3% | -9% | -4% | 1% | -2% | -8%
Cc1ccn2c(Nc3ccc4c(c3)OCCO4)c(-c3cccs3)nc2c1 | / | / | / | 9.5µM* | / | -2%
Cc1cc(SCC(=O)c2ccccc2)n2ncc(-c3ccccc3)c2n1 | 8% | 9% | 3.5µM* | 9.5µM* | 5µM* | /
Clc1cccc2sc(N3CCCCC3)nc12 | ? | 23µM* | ? | 24µM* | 29% | ?
Clc1ccc(COn2c(-c3ccccc3)nc3ccccc32)cc1 | -2% | -3% | -1% | -14% | -8% | -9%
COC(=O)c1ccc2c(c1)SC1=C(CCCC1=O)N2 | 9% | 21µM* | -2%[1.84 µM] | 19µM* | 20% | -18%
O=C(NCCc1ccccc1Cl)c1ccc2c(c1)nc1n2CCCCC1 | / | / | / | 0.54µM* | / | /
COc1ccc(-c2nc(C#N)c(NCCCN3CCOCC3)o2)cc1 | 3% | 24% | 7% | ? | 3% | -21%
CCOC(=O)c1cc(C(=O)OCC)cc(-n2cc(O)c(C(=O)OCC)n2)c1 | -4% | 0% | 0% | -1% | 0% | 0%
Cc1cccc(NC(=O)c2cc(-c3ccc(C)s3)nc3ccccc23)n1 | -5% | -9% | 0% | 11µM* | 3% | -31%
COCCn1c(C)cc(C(=O)COC(=O)c2cncc(Br)c2)c1C | ? | ? | ? | 7.6µM* | ? | -6%
Cc1c(C(=O)Nc2cccc(Cl)c2)c2ccccn2c1CCc1ccncc1 | 21% | -8% | -6% | 17µM* | -2% | 8%
COc1ccc(C)cc1NC(=O)C(Cc1ccccc1)NS(=O)(=O)c1ccc(Br)s1 (centres undefined) | / | / | / | -6% | / | -10%
CN(CCCC1CCCC1)C(=O)c1cc(COc2ccc(F)c(F)c2)on1 | 0% | -1% | -2% | -3% | 0% | /
O=C(O)c1cccc(Nc2ncnc3sccc23)c1 | -4% | -1% | 15% | 7.6µM* | 28% | 4%
COc1ccc2c(c1)OCC(Cc1ccc(OC)c(O)c1)C2=O (centres undefined) | / | / | / | / | / | -15%
CCCc1cc(C(=O)NNC(=S)Nc2cccc(C)c2)cs1 | ? | 9% | 2.5µM* | 11µM* | ? | 5.6µM*
Cc1ccc(-n2ncc3c(N4CCN(C)CC4)ncnc32)cc1Cl | / | / | / | 5.4µM* | / | /
CCOc1ccc(-c2cc(C(=O)NCCCn3ccnc3)c3cc(Br)ccc3n2)cc1 | -33% | 6% | -2% | 5.4µM* | 1% | /
Cc1ccc2nc(NC(=O)c3cccs3)sc2c1 | ? | 0.26µM* | ? | 0.48µM* | 0.5µM* | 2.5µM*
SMILES | p53 reactivator | ELG1 genotoxic | Rab9 promoter act | FLuc modulator | NPC1 prom act | SMN2 splice up
CN(C)c1ccc(N2CN=C3SCC(=O)N3C2)cc1 | -7% | ? | 6% | 11µM* | 15% | -12%
C/C(=N\O)c1ccc(N2C(=O)C3CC=C(Cl)CC3C2=O)cc1 (centres undefined) | ? | ? | ? | 11µM* | ? | ?
COc1cc2c(cc1OC)C(c1ccc(-c3ccc(Cl)c(Cl)c3)o1)=NCC2 | -2% | -16% | -8% | 15µM* | -1% | -62%
c1cc(NNc2cccc(-c3nn[nH]n3)c2)cc(-c2nn[nH]n2)c1 | / | / | / | / | / | -7%[9.22 µM]
COc1ccc(-n2nc3cc(C)c(N)cc3n2)cc1Cl | / | ? | 2.8µM* | 1.1µM* | 2.2µM* | /
CCOC(=O)c1cnn(-c2ccc(C(F)(F)F)cn2)c1N | 29% | ? | ? | 11µM* | ? | ?
O=C(CSc1nnc(-c2ccccn2)o1)Nc1ccccc1F | ? | ? | 0.79µM* | 2% | 0.45µM* | /
COc1ccccc1CNC(=O)c1csc(Cc2ccc(Cl)cc2)n1 | -5% | -3% | 0% | 0% | -4% | 5%
CC(C)ON([C@@H](C(=O)NO)C(C)C)S(=O)(=O)c1ccc(-c2ccccc2)cc1 | / | / | -35%[46.1 µM] | / | -15%[46.1 µM] | /
CC(=O)N=C(N)Sc1nc2ccccc2[nH]1 | ? | ? | 4µM* | 15µM* | 2.5µM* | 13µM*
CCCCc1cc(=O)oc2cc(OCC(=O)Nc3cccnc3)c(Cl)cc12 | -2% | 2% | -5% | 3% | -4% | /
Fc1ccc2[nH]c3c(N4CCc5ccccc5C4)ncnc3c2c1 | -1% | -5% | -31% | -6% | -25% | /
CCOc1ccc(-c2nc(SCC(=O)NC3CCCC3)c(-c3ccccc3)[nH]2)cc1OC | / | / | / | 24µM* | / | -85%
O=C(NCCNC[C@@H](O)COc1ccc(O)cc1)N1CCOCC1 | / | / | / | / | / | -7%[20.6 µM]
CCCCN1C(=O)C(=O)N(CC(=O)Nc2ccccc2C(=O)OCC)C1=O | -9% | -1% | 5% | 9% | -1% | /
CCCC(=O)Nc1cc2nn(-c3ccc(OC)cc3)nc2cc1C | / | / | / | ? | / | 22%
COc1cccc(-c2csc(N3CCC(C(N)=O)CC3)n2)c1 | / | / | / | 17µM* | / | /
c1ccc(-c2cnnc(N3CCCCC3)n2)cc1 | ? | ? | 1.4µM* | 11µM* | 2.5µM* | 29%
CC(=O)N1/C(=C/c2ccc(N(C)C)cc2)C(=O)c2ccccc21 | -10% | -29% | 0% | 17µM* | 1% | -38%
CCOc1ccccc1Nc1nc(N)nc(CSc2nncn2C)n1 | -8% | -1% | -5% | 4% | -2% | 0%
CCC(=O)N1CCc2cc(S(=O)(=O)CCC(=O)N3CCN(c4cccc(C)c4C)CC3)ccc21 | / | / | / | -2% | / | -2%
Cc1ccc2nc(SCn3nnc4ccccc4c3=O)[nH]c2c1 | / | ? | 1.8µM* | 4.8µM* | 2.5µM* | 2.8µM*
O=C(CSc1nc2ccccc2[nH]1)c1ccco1 | ? | ? | 4µM* | 17µM* | ? | ?
CC(=O)Nc1ccc(/C=C/c2nc3ccccc3o2)cc1 | / | ? | 0.45µM* | 4.8µM* | 2.2µM* | /
CCCC(=O)Nc1ccc(-c2csc(N/N=C\c3ccncc3)n2)cc1 | 3% | -13% | ? | 3µM* | ? | /

Screening data deposited in PubChem by National Center for Advancing Translational Sciences (NCATS).
